The first experiment in a line: binders from COS7 lysate, DM2A8 probe, primary screen, torsin A project, cell lysate, small-molecule microarray, fluorescence 635/667 (AID 1065). Conditions: higher = more signal, COS7 lysate expressing mutant human TOR1A.
The compound `O=C1NCC(=O)N2[C@@H]1C[C@@H](C(=O)O)[C@H]2c1cccc(OCCO)c1` yielded a composite z-score of 2.65.

Compound `COCCOC(=O)N1C(=O)[C@@]2(c3cc(C#CC4(O)CCCCCC4)ccc31)[C@H](c1ccc(O)cc1)N1[C@H](c3ccccc3)[C@H](c3ccccc3)OC(=O)[C@H]1[C@@H]2C(=O)Nc1nc2ccccc2s1` displayed a composite z-score of 0.186.

`COCCOC(=O)N1C(=O)[C@@]2(c3cc(C#CCNC(N)=O)ccc31)[C@H](C(=O)NC[C@H](O)c1ccccc1)[C@H]1C(=O)O[C@H](c3ccccc3)[C@H](c3ccccc3)N1[C@@H]2c1ccccc1OCCO`: the composite z-score came out at 0.294.

Regarding `O=C(NCc1ccccc1)[C@@]1(CCS(=O)(=O)c2ccccc2)N=C(c2ccc(OCCCO)cc2)O[C@H]1c1ccccc1`, the composite z-score came to 0.345.

The next experiment in a line: small molecules captured by biotinylated probe aFGF2 – biochemical, small-molecule microarray, fluorescence 635/667, stem cell growth factor project, primary screen (AID 1067).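 Note: measures binding of biotinylated aFGF2 protein to printed compounds on slides; z-score merges feature fluorescence and signal-to-noise across triplicate slides.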 Conditions: higher = more signal.
For the compound `CN1C(=O)C2C=CC(C(O)c3cc(C(F)(F)F)cc(C(F)(F)F)c3)N(N3CCCCC3)C2C1=O` (centres undefined), the composite z-score came out at 0.0173.

Compound `CC(C)[C@@H](CO)NC(=O)[C@H]1[C@@H](c2ccccc2)N(c2ccccc2)O[C@@H]1C` came in with a composite z-score of -0.143.

Consider `COc1cc2c(cc1O)C(C1CC1)N(Cc1cc3c(cc1Br)OCO3)CC2` (centres undefined), for which the composite z-score was -0.119.

With `C=CCNC(=O)[C@H]1[C@@H]2C(=O)O[C@@H](c3ccccc3)[C@@H](c3ccccc3)N2[C@@H](c2ccccc2OCCO)[C@]12C(=O)Nc1ccc(C#CC3=CCCCC3)cc12`, the composite z-score is -0.0534.

Turning to `O=C1C2C=CC(C(O)c3ccc(F)cc3)N(Nc3ccccc3F)C2C(=O)N1c1ccccc1` (centres undefined), the composite z-score came to 0.124.

The compound `COc1cc(OC)c(C(O)C2C=CC3C(=O)NC(=O)C3N2Nc2ccc(Cl)cc2Cl)cc1Br` (centres undefined) registered a composite z-score of 0.19.

`COc1cc2c(cc1O)C=[N+](Cc1cccc(OC(F)(F)F)c1)CC2` came in with a composite z-score of -0.106.

On to `COc1ccc([Si](C)(C)[C@H]2[C@H](CC(=O)N3Cc4ccccc4C[C@H]3CO)O[C@@]3(C(=O)N(Cc4ccc(N5CCC5=O)cc4)c4ccccc43)[C@@H]2C)cc1`, for which the composite z-score is 0.0967.

Regarding `Cc1ccc(S[C@]2(C(=O)NCCN3CCOCC3)CC(=O)N(Cc3ccccc3)[C@@H]2c2ccc(CO)cc2I)cc1`, the composite z-score was -0.0564.

In turn, `COCCOC(=O)N1C(=O)[C@@]2(c3cc(C#Cc4ccc(OC)cc4)ccc31)[C@H](C(N)=O)[C@H]1C(=O)O[C@H](c3ccccc3)[C@H](c3ccccc3)N1[C@@H]2c1ccccc1OCCO` had a composite z-score of 0.0918.

Take `[N-]=[N+]=NCc1ccccc1C[C@]1(C(=O)NCC(O)CO)N=C(c2ccc(OCCCO)cc2)O[C@H]1c1ccccc1` (some centres undefined): the composite z-score is -0.0039.

Consider `C#CCN(Cc1ccccc1Br)C(/C=C/c1ccccc1)CO` (centres undefined), for which the composite z-score is -0.148.

In turn, `C#CCN(CC=C(C)C)[C@H](CO)c1ccccc1` came in with a composite z-score of -0.164.

The compound `COc1ccc([Si](C)(C)[C@H]2[C@H](CCO)O[C@@]3(C(=O)N(Cc4ccc(N5C(=O)COc6ccccc65)cc4)c4ccccc43)[C@@H]2C)cc1` came in with a composite z-score of -0.14.

`CO[C@H]1O[C@H](CO)[C@@H](OC(=O)Nc2ccc(Br)cc2)[C@H](OC(=O)c2cc3ccccc3[nH]2)[C@H]1OC(=O)c1cc2ccccc2[nH]1` gave a composite z-score of -0.11.

With `CN1C(=O)C2C=CC(C(O)c3ccccc3)N(Nc3ccccc3)C2C1=O` (centres undefined), the composite z-score amounted to 0.0444.

`COC(=O)[C@@]1(Cc2ccc(F)cc2)[C@H]2c3cc(C(=O)N4CCCC4)n(Cc4ccc(C)o4)c3C[C@H]2CN1C(=O)c1ccccc1` yielded a composite z-score of 0.157.

With `CCCCC(=C=CC[C@@H](O)c1ccccc1OCCO)CCO`, the composite z-score was -0.0367.

On to `CC(=O)N1Cc2ccccc2C[C@@]2(COC(c3ccc(OCCCO)cc3)=N2)C1=O`, for which the composite z-score turned out to be 0.235.

`C[C@]1(C(=O)NC2CC2)c2ccccc2C(=O)N(Cc2cc(C(F)(F)F)cc(C(F)(F)F)c2)[C@H]1c1ccc(CO)cc1` registered a composite z-score of 0.0458.

For `CCCC[C@@H]1C[C@H]1[C@@H](NC(=O)c1ccco1)c1ccc(C(=O)OC)cc1`, the composite z-score is -0.124.

With `C[C@@]1([C@@H](NC(=O)c2ccccc2)c2ccc(-c3ccccc3)cc2)C[C@H]1C1CCCCC1`, the composite z-score was 0.0891.

The compound `COCCOC(=O)N1C(=O)[C@@]2(c3cc(C#CC4=CCCCC4)ccc31)[C@H](c1ccc(O)cc1)N1[C@H](c3ccccc3)[C@H](c3ccccc3)OC(=O)[C@H]1[C@@H]2C(N)=O` came in with a composite z-score of -0.0899.

Compound `O=C1C2C=CC(C(O)C(c3ccccc3)c3ccccc3)N(n3cnnc3)C2C(=O)N1Cc1ccccc1` (centres undefined) returned a composite z-score of 0.129.

The compound `CN(C)CCCC[C@@H]1NC(=O)[C@H]2C[C@@H](C(=O)NCCCCCNC(=O)CS)[C@@H](c3cccc(OCCO)c3)N2C1=O` showed a composite z-score of -0.0785.

Take `O=C(O)[C@@]1(CCS(=O)(=O)c2ccccc2)COC(c2ccc(OCCCO)cc2)=N1`: the composite z-score was -0.196.

On to `[N-]=[N+]=NCc1ccccc1[C@@H]1OC(c2ccc(OCCCO)cc2)=N[C@]1(Cc1ccccc1N=[N+]=[N-])C(=O)N1CCOCC1`, for which the composite z-score was 0.321.

`CC(C)N1C(=O)[C@@]2(Cc3ccccc31)c1ccccc1C(=O)N(C1CCCCC1)[C@H]2c1ccc(CO)cc1`: the composite z-score was -0.132.

The compound `CCOC(=O)[C@H]1C/C=C/C[C@H](C(=O)OCC)C(=O)O[C@H]2[C@@H](OC)O[C@H](CO)[C@@H](OC(=O)Nc3ccc(C#N)cc3)[C@@H]2OC1=O` came in with a composite z-score of -0.0414.

Turning to `COc1ccc(C(O)C2C=CC3C(=O)N(c4ccccc4)C(=O)C3N2Nc2ccccc2F)cc1OCc1ccccc1` (centres undefined), the composite z-score was 0.5.

The compound `CN(C)C(=O)[C@]1(Cc2ccccc2CN=[N+]=[N-])N=C(c2ccc(OCCCO)cc2)O[C@@H]1c1ccccc1CN=[N+]=[N-]` returned a composite z-score of 0.0858.

Compound `O=C1NCC(=O)N2[C@@H]1C[C@@H](C(=O)O)[C@H]2c1cccc(OCCO)c1` came in with a composite z-score of 1.02.

`COCCOC(=O)N1C(=O)[C@@]2(c3cc(C#CC4(O)CCCCCC4)ccc31)[C@H](c1ccc(O)cc1)N1[C@H](c3ccccc3)[C@H](c3ccccc3)OC(=O)[C@H]1[C@@H]2C(=O)Nc1nc2ccccc2s1`: the composite z-score is -0.045.

In turn, `COCCOC(=O)N1C(=O)[C@@]2(c3cc(C#CCNC(N)=O)ccc31)[C@H](C(=O)NC[C@H](O)c1ccccc1)[C@H]1C(=O)O[C@H](c3ccccc3)[C@H](c3ccccc3)N1[C@@H]2c1ccccc1OCCO` returned a composite z-score of -0.0899.

In turn, `O=C(NCc1ccccc1)[C@@]1(CCS(=O)(=O)c2ccccc2)N=C(c2ccc(OCCCO)cc2)O[C@H]1c1ccccc1` had a composite z-score of 0.115.
